Results reported in publication PMC5540273 (PLoS ONE, 2017).

Columns and labels:
Details in all cases: concentration: 1 μM, replicates: in singlicate; n = 1
IRAK4 = test system: IRAK4
ITK = test system: ITK
[1] = test system: JAK1(JH1domain-catalytic)
[2] = test system: JAK1(JH2domain-pseudokinase)
[3] = test system: JAK2(JH1domain-catalytic)
[4] = test system: JAK3(JH1domain-catalytic)
JNK1 = test system: T1, JNK1
T1 construct: gene MAPK8

JNK2 = test system: T2, JNK2
T2 construct: gene MAPK9

JNK3 = test system: T3, JNK3
T3 construct: gene MAPK10

KIT-autoinhibited = test system: KIT-autoinhibited
KIT = test system: KIT
LATS1 = test system: LATS1
LATS2 = test system: LATS2
LCK = test system: LCK
LIMK1 = test system: LIMK1
LIMK2 = test system: LIMK2
LKB1 = test system: T4, LKB1
T4 construct: gene STK11

LOK = test system: T5, LOK
T5 construct: gene STK10

LRRK2 = test system: LRRK2
LTK = test system: LTK
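Note: KINOMEscan kinase panel screen.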

| Structure (SMILES) | %Inh (IRAK4) [%] | %Inh (ITK) [%] | %Inh [1] [%] | %Inh [2] [%] | %Inh [3] [%] | %Inh [4] [%] | %Inh (JNK1) [%] | %Inh (JNK2) [%] | %Inh (JNK3) [%] | %Inh (KIT-autoinhibited) [%] | %Inh (KIT) [%] | %Inh (LATS1) [%] | %Inh (LATS2) [%] | %Inh (LCK) [%] | %Inh (LIMK1) [%] | %Inh (LIMK2) [%] | %Inh (LKB1) [%] | %Inh (LOK) [%] | %Inh (LRRK2) [%] | %Inh (LTK) [%] |
| --- | --- | --- | --- | --- | --- | --- | --- | --- | --- | --- | --- | --- | --- | --- | --- | --- | --- | --- | --- | --- |
| Cc1cccc(-c2cc(Nc3ccncc3)c3ccccc3n2)n1 [GSK223675] | 13 | 0 | 11 | 5 | 100 | 0 | 11 | 27 | 15 | 0 | 19 | 0 | 22 | 9 | 0 | 0 | 7 | 0 | 0 | 0 |
| CS(=O)(=O)c1ccc(-c2c(-c3ncn[nH]3)sc(N3CCOCC3)c2C#N)cc1 | 0 | 6 | 0 | 56 | 0 | 2 | 25 | 0 | 0 | 49 | 28 | 24 | 9 | 8 | 0 | 3 | 0 | 31 | 0 | 28 |
| Cn1ccc2ncnc(Oc3cccc(C(=O)Nc4ccccc4)c3)c21 | 8 | 0 | 7 | 27 | 12 | 0 | 16 | 0 | 0 | 0 | 35 | 0 | 6 | 7 | 100 | 0 | 25 | 0 | 0 | 2 |
| Cl.Oc1ccc(-c2nc(-c3ccccc3)[nH]c2-c2ccncc2)cc1 [SB-428218] | 18 | 10 | 4 | 36 | 0 | 0 | 2 | 0 | 0 | 18 | 26 | 0 | 48 | 20 | 0 | 0 | 8 | 0 | 0 | 0 |
| Cc1cc(N2Cc3ccccc3C2)nc(Nc2ccc(S(=O)(=O)N3CCOCC3)cc2)n1.Cl [GSK1669917] | 0 | 0 | 11 | 0 | 0 | 0 | 3 | 13 | 1 | 3 | 0 | 29 | 10 | 4 | 0 | 16 | 12 | 0 | 0 | 0 |
